Source: PubChem
Pf Dd2 inh: Plasmodium falciparum Dd2 growth inhibition; Potency, µM (titrated, usually from 28.9 µM), for the others: top-dose activity, negative = inhibition, most hits filed as inhibitors; P. falciparum Dd2 growth, SYBR Green, 72 h; AID 1347417; 120,000 compounds, 4.3% hits; active means well fitted inhibition curve with a large enough effect;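 further: plate controls were DMSO vehicle for no effect and reference drug for full effect; nearly all actives have a fitted effect of over 65% in size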
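Readout: SYBR Green fluorescence, 485 nm excitation, 535 nm emission, after ~16 h lysis at 37C. Before that, Dd2-infected red cells (2.5% hematocrit) grew 72 h with compound, 29 uM top final concentration.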
Starred values were filed as active, the others as inactive; i = inactive; [ ] = remark or other dose. Many of the other results were omitted from the sample, so hits are more common in it than they were. Potency means the concentration at half of the fitted maximal effect.

SMILES	Pf Dd2 inh
O=C1NCCC[C@@H]1NC(=O)[C@@H]1CN(C(=O)c2cccs2)CCN1C(=O)c1ccccc1	-13%
FC(F)(F)CN1C2CCC1CN(c1cc(Cl)ncn1)C2	11%
Cc1ccc(-c2nnc(Nc3ccc(OC(F)(F)Cl)cc3)c3ccccc23)cc1S(=O)(=O)NC(C)(C)CO	13µM*
O=C(c1nc(-c2ccc(Cl)cc2)c2ccccn12)N1CCOCC1	-21%[44.1 µM]
Cc1nnc(N2CCC(CO)(CN3CCCC3)CC2)c2ccccc12	i
COc1ccccc1-c1cnc(NC(=O)c2cnccn2)c2c1CCO2	-10%[44.1 µM]
O=C1N(C2CCOCC2)C[C@H]2CN(Cc3cccc(Cl)c3)CCN12	i
COCCNc1ncccc1-c1noc([C@@H]2CCCN2Cc2ccc(C(=O)O)cc2)n1	i
Cc1ccn2c(Nc3ccc4c(c3)OCO4)c(-c3ccc(N(C)C)cc3)nc2c1	13µM*
O=C(C[C@H]1NC(=O)c2ccccc2NC1=O)Nc1nc(-c2ccccn2)cs1	-29%
CCC(C)n1c(C(C)NC(=O)OCc2ccccc2)nc2cccnc21 (configuration not stated)	i
COC(=O)N1CC2(Cc3ccccc3N(C(C)=O)C2)C1	28%[44.1 µM]
Cc1ccccc1C(=O)N(C)Cc1ccc(F)cc1	i
CCOC(=O)c1cc(-c2ccccc2)n(CCC(=O)NCc2ccccc2Cl)c1C	i
COc1cc2nc(Nc3cccc(C)c3)nc(N)c2cc1OC	2.5µM*
COc1ccc(Cn2c(C(=O)O)c(CNC3CCCC3)c3ccc(OC)cc32)cc1	-22%
O=C(CN1C(=O)COc2ccc(C(=O)COc3ccc(Cl)cc3F)cc21)NC1CCCCC1	5%
Cc1cccnc1CN1CCN(C(=O)C2CC3(CCNCC3)CN2C)CC1 (configuration not stated)	10%
O=C(Cn1nc2n(c1=O)CCCC2)Nc1ccc(F)cc1	4%
O=C(CC1=C2CCCCC2N(Cc2ccccc2)C1=O)NC1CC1 (configuration not stated)	-3%
COCCNc1nc2c([S+](=O)([O-])c3cc(OC)ccc3OC)nnn2c2ccccc12	-17%
CCOc1ccc(C2C(C(=O)Nc3ccccc3OC)=C(C)Nc3c(C(=O)Nc4cccc(C)c4)cnn32)cc1 (configuration not stated)	4µM*
COc1cccc(NC(=O)Nc2cc(-c3cn4cccnc4n3)ccc2C)c1	i
COc1cccc(-c2nc(N3CCCCC3)ncc2C(=O)O)c1	-12%
O=c1[nH]c(C2CCCN(S(=O)(=O)c3ccccc3Cl)C2)nc2c1nnn2Cc1ccc(OC(F)(F)F)cc1 (configuration not stated)	i
SMILES	Pf Dd2 inh
COCCNC(=O)C[C@@H]1c2nc(NC(=O)c3ccco3)sc2C[C@@H]2[C@](C)(CO)[C@H](O)CC[C@]21C	i
COc1ccc(S(=O)(=O)c2cn(C)c3cc(N4CCCCCC4)c(F)cc3c2=O)cc1	8.9µM*
O=C(CO)N1CCCC(N2CCN(c3cccc(C(F)(F)F)c3)CC2)C1 (configuration not stated)	-1%
Cc1ccc(NC(=O)C2(C)CCCCC(=O)N2)cc1 (configuration not stated)	-15%
CN(CC1CCCCC1)C1CCc2ccccc21 (configuration not stated)	-21%[44.1 µM]
CC1=C(C(=O)Nc2ccccc2)C(c2cc(Br)ccc2F)n2ncc(C(=O)Nc3ccccc3)c2N1 (configuration not stated)	1.1µM*
O=C1NC2(CCCN(C(=O)c3ccccc3F)C2)COc2ccccc21 (configuration not stated)	-22%
Cc1ccc(C)c(S(=O)(=O)N2CCN(C3CCN(Cc4cccnc4)C3=O)CC2)c1 (configuration not stated)	i
CN1[C@@H](CCC(=O)N2CCN(c3ccccn3)CC2)CNC(=O)[C@@H]2[C@H]1CCN2Cc1cccs1	-16%
CCOc1cc(-c2ccc(OC(=O)c3ccccc3Cl)c(OC)c2)cc(=O)c2c(C)oc(C)c12	-12%
Cc1cc(C)cc(Oc2nc3c(C)cccn3c(=O)c2/C=C(\C#N)c2nc3ccccc3s2)c1	0.89µM*
O=C(c1ccoc1)N1CCC(N2C(=O)C(O)C23CCCCC3)CC1 (configuration not stated)	2%
Cc1ccccc1C(=O)Nc1sc2c(c1C(=O)NCc1ccco1)CCC(C(C)(C)C)C2 (configuration not stated)	11µM*
CCOC(=O)CCNC(=O)N1[C@@H]2CC[C@H]1CC(NC(=O)c1ccc(F)cc1)C2 (some centres not stated)	11%
CCOC(=O)N1CCc2c(sc(NCc3cccc(F)c3)c2C(=O)Nc2ccc(OC)cc2OC)C1	4µM*
COc1ccc(NC(=O)N[C@H]2C[C@@H](c3nc(-c4ccc(F)cc4)no3)N(C)C2)cc1	i
C=CCn1cc2c3c(cccc31)[C@H](CC(C)C)N[C@H](C(=O)N1CCOCC1)C2	i
Cc1nn(-c2ccc(C(F)(F)F)cc2)c(C)c1[C@@H]1C=C[C@@H](NC(=O)CC(C)(C)CC(=O)O)C1	i
CC(C)C(=O)N1CCC(N2CC(OCC3CC3)C23CCCCC3)CC1 (configuration not stated)	3.2µM*
COc1ccc(NC(=O)c2sc3nc4c(cc3c2N)CCCCCC4)cc1	22%
COc1ccc(CCNc2ncnc3c2CN(c2ccccc2F)C(=O)CN3C)cc1	i
COc1ccc(C(=O)Nc2nc3n(n2)C(c2ccc(Cl)cc2)C=C(c2ccccc2)N3)cc1OC (configuration not stated)	7.9µM*
CCCNc1cc(N2CCC(CCC(=O)Nc3cccc(C)c3)CC2)ncn1	i
COCCN1C(=O)[C@H]2CN(Cc3cccc(C#N)c3)C[C@H]2C1=O	-6%
Nc1nc2c(c(C(=O)N[C@H](c3ccccn3)C3CC(O)C3)n1)CCCC2 (some centres not stated)	-24%
SMILES	Pf Dd2 inh
CCc1ccc(NC(=O)c2cc3c(=O)n(Cc4cccs4)ccc3nc2C)cc1	13µM*
COc1ccc(-c2noc(-c3nc(Cc4cccc(F)c4)no3)n2)cc1OC	i
O=C(c1cnccn1)N1C[C@@H]2OCC(=O)N(CC3CC3)[C@@H]2C1	21%[44.1 µM]
COc1ccc(C2Cn3cnc(C(=O)N4CCC(C(=O)Nc5ccc(C)cc5)CC4)c3CO2)cc1 (configuration not stated)	-20%
Cc1cc(N2CCCCC2)nc2ccc(NC(=O)CCC(=O)N3CCN(c4cccc(Cl)c4)CC3)cc12	11µM*
Cc1ccc(-c2noc([C@@H]3C[C@H](NC(=O)CC(C)(C)CC(=O)O)CN3C)n2)cc1	i
COCC1CN(C(C)=O)CC12CCN(Cc1ccccc1OC(C)C)CC2 (configuration not stated)	-31%
CNc1ccc(-c2noc([C@@H]3CCCN3Cc3ccc(CO)o3)n2)cn1	i
Cc1nnnn1-c1ccc(C(=O)Nc2ccc3c(c2)C(=O)N2CCC[C@H]2C(=O)N3)cc1	0%
CCCc1noc(-c2cn(C3CCN(C(=O)c4ccc[nH]4)CC3)nn2)n1	i
CCC(c1cccs1)N1C(=O)[C@H]2CN(S(=O)(=O)c3ccc(F)c(C)c3)C[C@H]2C1=O (some centres not stated)	5%
CCOc1ccc(-c2cc3c(=O)n(CCNC(=O)c4ccc(OC)cc4)ccn3n2)cc1	i
CCc1ccccc1NC(=O)c1ccc2c(c1)N(Cc1cc(C)ccc1C)C(=O)c1ccccc1S2(=O)=O	7.1µM*
O=C(Cc1ccccc1)N1CC2CC(C1)[C@H]1CCCC(=O)N1C2 (some centres not stated)	0%
CCc1csc(CNC2CCC3(CCNCC3)CC2)n1	-12%
O=C(N[C@@H]1CN(C(=O)c2cccc3[nH]ccc23)CC[C@@H]1CO)C1CC1	-17%
Cc1nn2c(c1-c1ccccc1Oc1ccccc1)N(Cc1ccccc1O)CCC2	0.56µM*
C=CCOC(=O)Nc1nc2c(s1)C[C@@H]1[C@](C)(CO)[C@H](O)CC[C@@]1(C)[C@@H]2CC(=O)NC(C)C	-9%
C#CCNC(=O)C[C@@H]1c2nc(NC(=O)C(C)(C)C)sc2C[C@@H]2[C@](C)(CO)[C@H](O)CC[C@]21C	i
